This is part of a sample that, as a whole, favours compounds with a hit. Of some 79,000 tested, about 15% had one in any assay. Activity calls are given as the source filed them. Cut-off read from the data, not from the text of the source: active = growth inhibition above about 70%; inactive = the rest.
Experiments:
[1] = NCI Yeast Anticancer Drug Screen. Data for the rad52 strain (AID 147);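 note: 0% = growth of vehicle-treated control cultures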; settings: S. cerevisiae rad52 mutant growth inhibition, stronger effect = higher value
Outline: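 Measured: yeast growth inhibition. System: strain with a defined DNA damage repair alteration. Reference: vehicle-treated control cultures.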

[2] = NCI Yeast Anticancer Drug Screen. Data for the wt1 strain (AID 149);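 note: 0% = growth of vehicle-treated wt1 cultures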; settings: S. cerevisiae wt1 strain (SPY 50644) growth inhibition, stronger effect = higher value
Outline: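 Each compound is tested on wt1 yeast and the loss of growth versus vehicle gives the inhibition value.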

[3] = NCI Yeast Anticancer Drug Screen. Data for the rad50EPP+ strain (AID 151);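 note: 0% = growth of vehicle-treated control cultures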; settings: S. cerevisiae rad50 mutant strain, stronger effect = higher value
Outline: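 One strain with a rad50 alteration (rad50EPP+) was compound-treated, its growth then compared to that of vehicle controls.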

[4] = NCI Yeast Anticancer Drug Screen. Data for the rad50 strain (AID 155);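 note: 0% = growth of vehicle-only cultures of the same strain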; settings: S. cerevisiae rad50 strain growth inhibition, stronger effect = higher value
Outline: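 Vehicle-treated cultures provide the reference for the growth inhibition reported for compound-exposed, repair-deficient yeast.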

[5] = NCI Yeast Anticancer Drug Screen. Data for the mec2-1 strain (AID 157); settings: S. cerevisiae mec2-1 strain, stronger effect = higher value
Outline: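 Test agents were screened against the mec2-1 yeast strain, with defined DNA repair or cell cycle alteration. Growth was scored as inhibition against vehicle-only controls.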

[6] = NCI Yeast Anticancer Drug Screen. Data for the rad14 strain (AID 159);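 note: 0% = growth of vehicle-treated control cultures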; settings: S. cerevisiae rad14 strain growth inhibition, stronger effect = higher value
Outline: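 Inhibition of growth is reported for a repair-deficient yeast mutant following compound treatment, calculated relative to cultures that received vehicle.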

[7] = NCI Yeast Anticancer Drug Screen. Data for the sgs1 mgt1 strain (AID 161);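 note: 0% = growth of cultures given vehicle only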; settings: S. cerevisiae sgs1 mgt1 strain, stronger effect = higher value
Outline: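 Genetically altered yeast, compound exposure, growth inhibition relative to vehicle.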

[8] = NCI Yeast Anticancer Drug Screen. Data for the CLN2oe strain (AID 163);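 note: 0% = growth of vehicle-only control cultures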; settings: S. cerevisiae CLN2oe strain, stronger effect = higher value
Outline: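 Here, growth inhibition in a cell-cycle-altered yeast strain after compound exposure was quantified against vehicle control growth.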

[9] = NCI Yeast Anticancer Drug Screen. Data for the cln2 rad14 strain (AID 165);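 note: 0% = growth equal to vehicle treated cultures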; settings: S. cerevisiae cln2 rad14 strain, stronger effect = higher value
Outline: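 Growth of compound-exposed yeast (cln2 rad14 genotype) measured and expressed as inhibition relative to vehicle.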

[10] = NCI Yeast Anticancer Drug Screen. Data for the bub3 strain (AID 167); settings: S. cerevisiae bub3 mutant strain, stronger effect = higher value
Outline: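 Mutant yeast screening strain plus compound; vehicle-treated cultures serve as the 0% inhibition reference.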

[11] = NCI Yeast Anticancer Drug Screen. Data for the wt2 strain (AID 169); settings: S. cerevisiae wt2 strain growth inhibition, stronger effect = higher value
Outline: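 Genetically defined yeast strains from a DNA-repair/cell-cycle panel were used. Compound-exposed yeast growth was measured, and the inhibition was calculated relative to vehicle treatment.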

[12] = NCI Yeast Anticancer Drug Screen. Data for the mlh1 strain (AID 171);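 note: 0% = growth of vehicle-treated control cultures of the same strain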; settings: S. cerevisiae mlh1 strain growth inhibition, stronger effect = higher value
Outline: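 Here the genetically defined yeast mutant is grown with each compound, and the extent to which its growth falls below that of vehicle-exposed cells is reported.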

[13] = NCI Yeast Anticancer Drug Screen. Data for the sgs1 strain (AID 173);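 note: 0% = growth of vehicle-only control cultures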; settings: S. cerevisiae sgs1 mutant, stronger effect = higher value
Outline: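 Relative growth inhibition, referenced to vehicle, was determined in a yeast strain with a defined alteration affecting DNA damage repair or cell cycle control after compound exposure.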

[14] = NCI Yeast Anticancer Drug Screen. Data for the mlh1 rad18 strain (AID 175); settings: S. cerevisiae mlh1 rad18 strain growth inhibition, stronger effect = higher value
Outline: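 In this whole-cell yeast screen, a strain with altered DNA damage repair is challenged with compound, and its growth is measured against matched vehicle-treated controls.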

[15] = NCI Yeast Anticancer Drug Screen. Data for the rad18 strain (AID 177); settings: S. cerevisiae rad18 mutant growth inhibition, stronger effect = higher value
Outline: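 Screen uses a yeast strain with a defined lesion in DNA damage repair; compound effect is read as loss of growth compared to untreated vehicle cultures.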

[16] = NCI Yeast Anticancer Drug Screen. Data for the mgt1 strain (AID 153); settings: S. cerevisiae mgt1 mutant growth inhibition, stronger effect = higher value
Outline: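 After exposure of the mgt1 yeast mutant to compound, growth was measured and reported as inhibition compared with vehicle controls.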

[17] = at 5.0 µM (retest, dose inferred, filed as 0.5)
[18] = at 50.0 µM (retest, dose inferred, filed as 5.0)

Measured: growth inhibition

Cc1ccc(S/N=C\c2ccccc2O)cc1
active: [4]; [18] 79% | [4]; at 50.0 µM 89.6% | [5]; at 50.0 µM 73.6% | [10]; at 50.0 µM 76.5% | [14]; at 50.0 µM 94.3%
inactive: [1]; at 1.2 µM 1% | [1]; at 3.7 µM -6% | [1]; at 11.0 µM -3% | [1]; at 33.0 µM 0% | [1]; at 100.0 µM 8% | [2]; at 1.2 µM -1% | [2]; at 3.7 µM 0% | [2]; at 11.0 µM 0% | [2]; at 33.0 µM 1% | [2]; at 100.0 µM 1% | [3]; at 1.2 µM 4% | [3]; at 3.7 µM 3% | [3]; at 11.0 µM 6% | [3]; at 33.0 µM 17% | [3]; at 100.0 µM 35% | [4]; at 1.2 µM -2% | [4]; at 3.7 µM -12% | [4]; [17] -130% | [4]; at 11.0 µM 2% | [4]; at 33.0 µM 12% | [4]; at 100.0 µM 6% | [5]; at 1.2 µM 0% | [5]; at 3.7 µM 3% | [5]; [17] -48% | [5]; at 11.0 µM -11% | [5]; at 33.0 µM -1% | [5]; [18] -4% | [5]; at 100.0 µM 7% | [6]; at 1.2 µM -2% | [6]; at 3.7 µM -6% | [6]; at 11.0 µM -4% | [6]; at 33.0 µM -3% | [6]; at 100.0 µM 1% | [7]; [17] -59% | [7]; [18] 53% | [7]; at 50.0 µM 62% | [8]; at 1.2 µM 2% | [8]; at 3.7 µM 1% | [8]; at 11.0 µM 2% | [8]; at 33.0 µM 2% | [8]; at 100.0 µM 4% | [9]; [17] -58% | [9]; [18] -23% | [9]; at 50.0 µM 34.9% | [10]; at 1.2 µM -4% | [10]; at 3.7 µM -6% | [10]; [17] -59% | [10]; at 11.0 µM -2% | [10]; at 33.0 µM -5% | [10]; [18] 47% | [10]; at 100.0 µM 4% | [11]; at 1.2 µM 4% | [11]; at 3.7 µM 4% | [11]; at 11.0 µM 5% | [11]; at 33.0 µM 0% | [11]; at 100.0 µM -1% | [12]; at 1.2 µM 9% | [12]; at 3.7 µM 2% | [12]; at 11.0 µM -2% | [12]; at 33.0 µM 0% | [12]; at 100.0 µM 1% | [13]; at 1.2 µM 3% | [13]; at 3.7 µM 7% | [13]; at 11.0 µM 7% | [13]; at 33.0 µM 9% | [13]; at 100.0 µM 6% | [14]; [17] -112% | [14]; [18] 31% | [15]; at 1.2 µM -1% | [15]; at 3.7 µM 0% | [15]; at 11.0 µM 0% | [15]; at 33.0 µM 1% | [15]; at 100.0 µM 9%

CCCCCCCCCCCCCCCCCCOCC(O)COP(=O)(O)OCC1OC(n2cc(F)c(=O)[nH]c2=O)CC1O (stereo not drawn)
active: [1]; at 33.0 µM 97% | [1]; at 100.0 µM 97% | [2]; at 100.0 µM 93% | [3]; at 11.0 µM 70% | [3]; at 33.0 µM 88% | [3]; at 100.0 µM 89% | [16]; at 33.0 µM 98% | [16]; at 100.0 µM 98% | [4]; [17] 91% | [4]; at 33.0 µM 96% | [4]; [18] 99% | [4]; at 50.0 µM 87.6% | [4]; at 100.0 µM 98% | [6]; at 100.0 µM 95% | [7]; [18] 98% | [7]; at 50.0 µM 88.3% | [8]; at 33.0 µM 96% | [8]; at 100.0 µM 99% | [9]; [18] 96% | [9]; at 50.0 µM 89.8% | [10]; at 33.0 µM 74% | [10]; [18] 91% | [10]; at 50.0 µM 82.3% | [10]; at 100.0 µM 94% | [11]; at 33.0 µM 88% | [11]; at 100.0 µM 94% | [12]; at 33.0 µM 96% | [12]; at 100.0 µM 97% | [13]; at 11.0 µM 81% | [13]; at 33.0 µM 95% | [13]; at 100.0 µM 97% | [14]; [18] 99% | [14]; at 50.0 µM 91.2% | [15]; at 33.0 µM 97% | [15]; at 100.0 µM 98%
inactive: [1]; at 1.2 µM 15% | [1]; at 3.7 µM 16% | [1]; at 11.0 µM 61% | [2]; at 1.2 µM 17% | [2]; at 3.7 µM 4% | [2]; at 11.0 µM -7% | [2]; at 33.0 µM 16% | [3]; at 1.2 µM 42% | [3]; at 3.7 µM 38% | [16]; at 1.2 µM 30% | [16]; at 3.7 µM 25% | [16]; at 11.0 µM 64% | [4]; at 1.2 µM 18% | [4]; at 3.7 µM -10% | [4]; at 11.0 µM 54% | [6]; at 1.2 µM 27% | [6]; at 3.7 µM 9% | [6]; at 11.0 µM -5% | [6]; at 33.0 µM 63% | [7]; [17] -34% | [8]; at 1.2 µM 30% | [8]; at 3.7 µM 28% | [8]; at 11.0 µM 60% | [9]; [17] 1% | [10]; at 1.2 µM 14% | [10]; at 3.7 µM 28% | [10]; [17] -12% | [10]; at 11.0 µM 1% | [11]; at 1.2 µM -57% | [11]; at 3.7 µM -83% | [11]; at 11.0 µM 58% | [12]; at 1.2 µM 32% | [12]; at 3.7 µM 19% | [12]; at 11.0 µM 54% | [13]; at 1.2 µM 26% | [13]; at 3.7 µM 19% | [14]; [17] 24% | [15]; at 1.2 µM 27% | [15]; at 3.7 µM -2% | [15]; at 11.0 µM 52%
